From PubChem BioAssay
The source made the active and inactive calls.

Key:
[1] = test system: Plasmodium falciparum Sir2 (PF13_0152, Sir2A); assay: Plasmodium falciparum Sir2A binding compounds – biochemical, small-molecule microarray, 635 nm fluorescence, primary screen (AID 1098); details: fluorescence 635 nm, higher = more signal;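 further: score merges spot fluorescence intensity with its signal-to-noise ratio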
[2] = probe aDKK1 binding to arrayed compounds – biochemical, biotinylated probe, 635/667 nm fluorescence, primary screen (AID 1099); details: small-molecule microarray, higher = more signal;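 further: score merges 667nm spot fluorescence with signal to noise across triplicate slides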
[3] = probe aCHRDL2 binding to arrayed compounds – biochemical, biotinylated probe, 635/667 nm fluorescence, primary screen (AID 1100); details: small-molecule microarray, higher = more signal
[4] = change in splice reporter luminescence, either direction, cell-based, HEK293, spliceosome inhibition project, primary screen (AID 1101); details: HEK293 splicing luciferase reporter, 24 h, higher = more signal, called active from +8 up or from −8 down;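 further: HEK293 cells carrying a splicing-competent luciferase reporter gene; test concentration not given here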
[5] = molecular target: Fibroblast growth factor 10 (Homo sapiens) (UniProt O15520); assay: compounds binding fibroblast growth factor 10 – biochemical, small-molecule microarray, 635 nm fluorescence, primary screen (AID 1102); details: FGF10 binding, fluorescence 635 nm, higher = more signal
Sequence of Fibroblast growth factor 10 (Homo sapiens) (O15520 whole entry, looked up): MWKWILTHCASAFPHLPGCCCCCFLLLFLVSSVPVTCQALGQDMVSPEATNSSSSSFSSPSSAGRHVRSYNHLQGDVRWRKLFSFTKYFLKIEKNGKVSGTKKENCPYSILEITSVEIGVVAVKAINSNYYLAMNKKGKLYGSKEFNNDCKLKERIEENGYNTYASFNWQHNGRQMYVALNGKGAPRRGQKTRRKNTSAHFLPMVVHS

[6] = test system: glycogen synthase kinase-3 (GSK3A per assay name; protocol says GSK3B); assay: compounds binding glycogen synthase kinase-3 – biochemical, small-molecule microarray, 635 nm fluorescence, GSK3A, primary screen (AID 1103); details: fluorescence 635 nm, higher = more signal; further: the record names both GSK3A and GSK3B
[7] = molecular target: Epidermal growth factor receptor (Homo sapiens) (UniProt P00533); assay: compounds binding epidermal growth factor receptor – biochemical, small-molecule microarray, 635 nm fluorescence, primary screen (AID 1104); details: EGFR binding, higher = more signal;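 further: score merges 667 nm emission intensity with spot signal to noise over triplicate slides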
Sequence of Epidermal growth factor receptor (Homo sapiens) (P00533 whole entry, looked up): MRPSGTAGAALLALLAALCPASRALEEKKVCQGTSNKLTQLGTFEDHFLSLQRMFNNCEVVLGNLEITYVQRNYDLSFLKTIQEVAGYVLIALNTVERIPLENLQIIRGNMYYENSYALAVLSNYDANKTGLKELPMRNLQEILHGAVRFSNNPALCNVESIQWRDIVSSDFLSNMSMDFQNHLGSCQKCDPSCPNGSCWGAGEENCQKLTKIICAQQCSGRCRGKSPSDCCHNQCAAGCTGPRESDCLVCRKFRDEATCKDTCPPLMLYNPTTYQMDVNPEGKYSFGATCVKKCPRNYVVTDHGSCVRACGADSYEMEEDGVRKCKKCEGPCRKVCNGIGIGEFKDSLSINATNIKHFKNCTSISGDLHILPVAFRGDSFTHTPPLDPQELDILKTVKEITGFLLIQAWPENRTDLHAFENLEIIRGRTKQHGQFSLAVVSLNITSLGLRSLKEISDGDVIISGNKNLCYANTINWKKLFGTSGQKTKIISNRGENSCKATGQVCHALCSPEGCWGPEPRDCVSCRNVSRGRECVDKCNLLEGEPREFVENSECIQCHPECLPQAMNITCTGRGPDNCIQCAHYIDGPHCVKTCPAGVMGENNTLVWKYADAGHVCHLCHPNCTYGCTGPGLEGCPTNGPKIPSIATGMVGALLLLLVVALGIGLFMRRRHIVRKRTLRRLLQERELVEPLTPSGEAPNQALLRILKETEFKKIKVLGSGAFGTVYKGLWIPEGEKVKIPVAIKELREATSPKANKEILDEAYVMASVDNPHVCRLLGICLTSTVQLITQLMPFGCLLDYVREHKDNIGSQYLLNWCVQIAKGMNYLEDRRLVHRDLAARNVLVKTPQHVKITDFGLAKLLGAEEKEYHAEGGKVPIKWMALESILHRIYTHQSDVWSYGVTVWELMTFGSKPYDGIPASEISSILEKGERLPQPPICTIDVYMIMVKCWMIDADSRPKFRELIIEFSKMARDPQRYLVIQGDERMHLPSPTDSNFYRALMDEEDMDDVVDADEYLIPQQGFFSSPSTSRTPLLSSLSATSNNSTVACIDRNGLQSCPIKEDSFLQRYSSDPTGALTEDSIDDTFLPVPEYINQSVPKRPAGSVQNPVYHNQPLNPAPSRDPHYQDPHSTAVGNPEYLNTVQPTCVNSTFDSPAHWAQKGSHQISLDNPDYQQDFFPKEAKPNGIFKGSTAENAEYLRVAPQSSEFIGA

[8] = molecular target: Follistatin-related protein 3 (Homo sapiens) (UniProt O95633); assay: compounds binding follistatin-related protein 3 – biochemical, small-molecule microarray, 635 nm fluorescence, primary screen (AID 1105); details: FSTL3 binding, higher = more signal;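 further: score merges emission near 667 nm and signal to noise per printed spot across three slides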
Sequence of Follistatin-related protein 3 (Homo sapiens) (O95633 whole entry, looked up): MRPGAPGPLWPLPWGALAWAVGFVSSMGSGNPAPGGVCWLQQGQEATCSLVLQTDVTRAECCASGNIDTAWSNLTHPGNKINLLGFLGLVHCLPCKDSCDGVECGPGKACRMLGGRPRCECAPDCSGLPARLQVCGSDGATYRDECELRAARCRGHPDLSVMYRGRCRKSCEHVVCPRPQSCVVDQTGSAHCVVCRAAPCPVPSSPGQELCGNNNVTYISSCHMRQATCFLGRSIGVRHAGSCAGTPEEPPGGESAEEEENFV

[9] = molecular target: Dickkopf-related protein 1 (Homo sapiens) (UniProt O94907); assay: small molecules binding DKK1 protein – biochemical, small-molecule microarray, 635 nm fluorescence scan, primary screen (AID 1106); details: higher = more signal;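 further: score merges emission near 667 nm with signal to noise over three replicate slides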
Sequence of Dickkopf-related protein 1 (Homo sapiens) (O94907 whole entry, looked up): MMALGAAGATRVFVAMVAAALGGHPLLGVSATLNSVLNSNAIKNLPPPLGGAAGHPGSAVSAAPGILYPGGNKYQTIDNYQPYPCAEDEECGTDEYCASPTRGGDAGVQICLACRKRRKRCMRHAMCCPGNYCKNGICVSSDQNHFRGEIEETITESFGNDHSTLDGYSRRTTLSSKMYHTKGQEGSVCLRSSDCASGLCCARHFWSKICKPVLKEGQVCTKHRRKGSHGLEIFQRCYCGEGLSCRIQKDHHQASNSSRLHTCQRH

[10] = test system: Inhibin beta A chain (activin A); assay: small molecules binding activin A – biochemical, small-molecule microarray, 635 nm fluorescence scan, primary screen (AID 1107); details: INHBA, higher = more signal;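 further: mouse activin A protein probed at 4.33 µg/mL on printed slides; score merges bound-protein fluorescence near 667 nm with spot signal-to-noise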
[11] = test system: Human papillomavirus type 1a protein E7 (residues 44-93); assay: small molecules binding HPV E7 44-93 – biochemical, small-molecule microarray, residues 44-93, 635 nm fluorescence, primary screen (AID 1108); details: fluorescence 635 nm, higher = more signal;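 further: E7 fragment applied at 1 µg/mL in TBST for 1 h at 4 C; score combines spot fluorescence with its signal to noise ratio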
[12] = hepatitis C replication reporter changes, two-sided – Huh7 cells, luciferase reporter, HCV replication inhibitor project, primary screen (AID 1109); details: Huh7 HCV replicon luciferase reporter, 48 h; higher = more signal;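 further: huh7 hepatoma cells harbouring a luciferase neomycin HCV replicon reporter; luciferase luminescence as measure of HCV replicon replication; test concentration not given here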
[13] = molecular target: Left-right determination factor 2 (Homo sapiens) (UniProt O00292); assay: small molecules binding LEFTY2 protein – biochemical, small-molecule microarray, 635 nm fluorescence scan, primary screen (AID 1110); details: higher = more signal
Sequence of Left-right determination factor 2 (Homo sapiens) (O00292 whole entry, looked up): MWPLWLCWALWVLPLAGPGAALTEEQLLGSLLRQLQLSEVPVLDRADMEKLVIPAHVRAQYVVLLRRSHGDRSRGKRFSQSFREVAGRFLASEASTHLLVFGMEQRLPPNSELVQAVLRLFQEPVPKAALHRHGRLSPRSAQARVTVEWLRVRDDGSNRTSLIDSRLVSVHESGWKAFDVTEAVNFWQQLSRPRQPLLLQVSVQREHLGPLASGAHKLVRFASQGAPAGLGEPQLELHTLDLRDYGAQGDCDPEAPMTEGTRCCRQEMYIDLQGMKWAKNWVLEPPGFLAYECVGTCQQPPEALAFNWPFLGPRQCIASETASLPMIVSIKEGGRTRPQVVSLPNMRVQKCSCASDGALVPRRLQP

[14] = molecular target: Calmodulin-1 (Homo sapiens) (UniProt P0DP23); assay: small molecules binding calmodulin-1 with EGTA – biochemical, small-molecule microarray, Cy5-labelled CALM1, profiling panel (AID 1111); details: Cy5-CALM1 binding fluorescence, higher = more signal;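 further: labelled calmodulin applied in Tris saline Tween buffer holding calcium plus EGTA and DTT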
[15] = molecular target: Calmodulin-1 (Homo sapiens) (UniProt P0DP23); assay: small molecules binding Ca-loaded calmodulin-1 – biochemical, small-molecule microarray, Cy5-labelled CALM1, plus calcium, artefact control for SMM control-protein annotation, profiling panel (AID 1112); details: Cy5-CALM1 binding fluorescence, higher = more signal;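 further: score merges spot fluorescence with signal to noise from triplicate slides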
[16] = probe aWnt5a binding to arrayed compounds – biochemical, biotinylated probe, 635/667 nm fluorescence, primary screen (AID 1113); details: small-molecule microarray, higher = more signal;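 further: score merges 667 nm fluorescence intensity with signal-to-noise per printed feature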
[17] = probe aShh binding to arrayed compounds – biochemical, biotinylated probe, 635/667 nm fluorescence, primary screen (AID 1114); details: small-molecule microarray, higher = more signal;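 further: probe is biotin-labelled aShh protein from a stem cell growth factor screen; measures binding of labelled protein to compounds printed on the slide; score merges feature fluorescence at 667 nm with signal-to-noise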
[18] = probe aNog binding to arrayed compounds – biochemical, biotinylated probe, 635/667 nm fluorescence, primary screen (AID 1115); details: small-molecule microarray, higher = more signal;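 further: probe is biotinylated aNog protein used at 0.15 µg/mL for 1 h at 4 C; z-score combines 667 nm fluorescence of each spot with its signal to noise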
[19] = molecular target: Torsin-1A-interacting protein 1 (Homo sapiens) (UniProt Q5JTV8); assay: compound microarray binding of lysate hLAP1 – cell lysate, small-molecule microarray, COS7 lysate, 635/667 nm fluorescence, primary screen (AID 1116); details: 635 nm fluorescence, higher = more signal
Sequence of Torsin-1A-interacting protein 1 (Homo sapiens) (Q5JTV8 whole entry, looked up): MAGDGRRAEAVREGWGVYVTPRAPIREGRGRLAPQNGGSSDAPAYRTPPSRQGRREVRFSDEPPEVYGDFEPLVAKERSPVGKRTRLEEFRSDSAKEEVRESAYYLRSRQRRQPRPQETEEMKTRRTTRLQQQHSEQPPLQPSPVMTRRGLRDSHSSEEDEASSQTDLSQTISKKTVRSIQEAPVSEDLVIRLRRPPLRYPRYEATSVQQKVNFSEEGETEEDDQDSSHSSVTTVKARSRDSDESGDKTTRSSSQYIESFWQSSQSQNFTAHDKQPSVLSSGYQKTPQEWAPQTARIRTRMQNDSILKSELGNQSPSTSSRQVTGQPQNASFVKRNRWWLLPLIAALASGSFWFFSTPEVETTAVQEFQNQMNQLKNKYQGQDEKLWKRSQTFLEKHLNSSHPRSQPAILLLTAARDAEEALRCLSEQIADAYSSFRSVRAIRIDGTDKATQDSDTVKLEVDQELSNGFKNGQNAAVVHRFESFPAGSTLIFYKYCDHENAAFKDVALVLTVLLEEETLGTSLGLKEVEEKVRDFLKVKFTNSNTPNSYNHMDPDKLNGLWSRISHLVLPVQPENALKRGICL

[20] = molecular target: Alpha-bungarotoxin (Bungarus multicinctus) (UniProt P60615); assay: compounds binding labelled alpha-BTX control protein – biochemical, small-molecule microarray, Alexa647 label, 635/667 nm fluorescence, artefact control for SMM control protein annotation, profiling panel (AID 1117); details: alpha-BTX-A647 binding fluorescence, higher = more signal
Sequence of Alpha-bungarotoxin (Bungarus multicinctus) (P60615 whole entry, looked up): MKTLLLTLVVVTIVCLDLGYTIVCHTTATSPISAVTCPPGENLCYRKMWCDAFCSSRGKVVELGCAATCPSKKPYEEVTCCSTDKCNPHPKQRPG

Structure (SMILES) | composite z-score [1] | composite z-score [2] | composite z-score [3] | z-score [4] | composite z-score [5] | composite z-score [6] | composite z-score [7] | composite z-score [8] | composite z-score [9] | composite z-score [10] | composite z-score [11] | z-score [12] | composite z-score [13] | composite z-score [14] | composite z-score [15] | composite z-score [16] | composite z-score [17] | composite z-score [18] | composite z-score [19] | composite z-score [20]
COc1ccc(C#Cc2ccc3c(c2)[C@]2(C(=O)N3)[C@H](C(=O)NC[C@H](O)c3ccccc3)[C@H]3C(=O)O[C@H](c4ccccc4)[C@H](c4ccccc4)N3[C@@H]2c2ccc(O)cc2)cc1 | 1.16 | -0.0262 | 0.295 | -0.993 (inactive) | 1.02 | 1.16 | 0.417 | 0.768 | 0.484 | 0.0998 | 1.43 | -1.38 | 0.559 | 1.04 | -0.064 | 0.0952 | 0.0723 | 0.277 | 1.06 | 1.72
CCS[C@H]1[C@@H](C(=O)O)[C@H](c2ccc(C)cc2)N(S(=O)(=O)c2ccc(C)cc2)[C@@H]1CC | 0.673 | 0.686 | 0.907 | 0.269 (inactive) | 1.14 | 0.793 | 0.0771 | 1.1 | -0.0423 | 0.626 | 1.39 | 0.841 | 0.0041 | 0.83 | 0.0072 | -0.1 | -0.0035 | 1.11 | 0.827 | 0.834
COc1ccc(C(=O)Nc2ccc(CN3C(=O)[C@]4(O[C@H](CCO)[C@@H]([Si](C)(C)c5ccc(OC)cc5)[C@@H]4C)c4ccccc43)cc2)cc1 | 1.21 | -0.122 | 0.326 | -3.38 (inactive) | 0.708 | 0.762 | 0.231 | 1.02 | 0.241 | 1.3 | 1 | -5.09 | 0.202 | 0.564 | -0.314 | 0.026 | 0.014 | -0.226 | 0.432 | 0.509
C#C[C@H](O[Si](C#Cc1ccc(Oc2ccccc2)cc1)(C(C)C)C(C)C)c1ccccc1 | 1.39 | 0.629 | 0.0024 | -0.855 (inactive) | 0.406 | 0.639 | 0.144 | 0.563 | -0.0522 | -0.0811 | 0.922 | -1.73 | 0.764 | -0.355 | -0.571 | -0.0519 | -0.248 | -0.244 | 0.692 | 0.495
C=CCOC(=O)[C@H]1[C@@H]2C(=O)O[C@@H](c3ccccc3)[C@@H](c3ccccc3)N2[C@@H](c2ccc(OCCOC(=O)[C@H]3C[C@H]4C(=O)N[C@@H](CCCC[N+](C)(C)C)C(=O)N4[C@H]3c3ccc(O)cc3)cc2)[C@]12C(=O)Nc1ccc(I)cc12 | 1.48 | 0.177 | -0.228 | 1.2 (inactive) | 0.332 | 0.86 | 0.0741 | 0.803 | 1.41 | 0.225 | 0.756 | -0.537 | 0.853 | -0.421 | -0.0782 | 0.0549 | 1.11 | 1.86 | 0.218 | 0.659
CC(=O)NCCCC[C@@H]1NC(=O)[C@H]2C[C@@H](C(=O)NCCCCCCNC(=O)CS)[C@@H](c3ccc(O)cc3)N2C1=O | 0.629 | -0.0749 | 0.986 | -0.401 (inactive) | 0.0258 | 0.0703 | -0.728 | -0.961 | -0.788 | -1.11 | 1.06 | -0.532 | -0.747 | 0.362 | -0.295 | -0.124 | 0.131 | 0.0933 | 0.284 | 1.33
